DT40 TDP1 no CPT – qHTS for Inhibitors of human tyrosyl-DNA phosphodiesterase 1 (TDP1): qHTS in cells in absence of CPT | DT40 Tdp1-/- hTDP1 cells, no CPT, ATP luminescence, 48 h | Potency, µM (series often up to 46.2 µM), actives largely listed as inhibitors | hit rate 15% among 420,000; further: nearly all actives have a fitted effect of over 55% in size
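A cellular qHTS used chicken DT40 cells lacking endogenous Tdp1 but carrying stably transfected human TDP1. Compounds were applied without camptothecin, and cell growth kinetics were judged by ATP-dependent luminescence after ≥48 hr.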
HT1080-NT tox – kills 2HG-producing HT-1080-NT fibrosarcoma cells; Potency, µM (doses to about 46.1 µM), usual class: cytotoxic; HT-1080-NT fibrosarcoma viability, CellTiter-Glo ATP luminescence, 48 h; hit rate 1.6% among 360,000;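 further: NT is the 2HG producing partner of a matched IDH1 knockdown line; nearly all actives have a fitted effect of over 55% in size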
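Viability by CellTiter-Glo luminescence after 48 h compound exposure at 37C of HT-1080-NT cells (750/well, RPMI, 5% FBS). % activity scaled between DMSO wells and medium-only wells, then curve-fitted and categorized by curve class.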
TDP1 cell CPT – growth inhibition of DT40 Tdp1-/-;hTDP1 cells with camptothecin (screen for TDP1 inhibitors); hit rate 12% among 420,000; chicken DT40 Tdp1-/-;hTDP1 cells + 20 nM CPT, ATP luminescence, 48 h; Potency, µM (doses to about 46.2 µM), hits mostly inhibitors; further: nearly all actives have a fitted effect of over 55% in size
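Chicken DT40 Tdp1-/- cells complemented with human TDP1, 400 cells/well, exposed to compounds plus 20 nM camptothecin for at least 48 h at 37 C; viability read as ATP content by CellTiter-Glo luminescence.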
IL-1B inflam inh – inflammasome signaling inhibition, IL-1 beta readout; THP-1 LPS/ATP IL-1B secretion, AlphaLISA, 16 h; active compounds read low; activity change, % at 57.5 µM; hit rate 4.7% among 360,000; AID 743279; in the data active means activity change below about -50%; inconclusive means mostly about -30% to -49%
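THP-1 cells pretreated 1 hr with compounds (up to 57.5 uM final), then stimulated with LPS (250 ng/mL final) plus ATP (1.25 mM final); secreted IL-1B measured by AlphaLISA after 16 hr, decreased signal indicating inhibition.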
HT1080 IDH1KD tx – kills HT-1080 cells with IDH1 knockdown; HT-1080 IDH1 knockdown viability, ATP luminescence, 48 h; Potency, µM (top dose mostly 46.1 µM), actives largely listed as cytotoxic; hit rate 2% among 360,000
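Assay cells: HT-1080 with IDH1 knockdown, 750 per well, RPMI/5% FBS. Exposure: 48 h at 37 °C following 2 h pre-incubation. Read: CellTiter-Glo luminescence; fitted concentration-response, curve class assigned.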
uPA generation – inhibitors of cell surface uPA generation. cell surface uPA generation assay, qHTS. Potency, µM (series often up to 38.3 µM), most hits filed as inhibitors. hit rate 0.31% among 330,000. AID 540303; active means well fitted inhibition curve with a large enough effect; inconclusive means small, poorly fitted or top-dose-only effect; inactive means no such curve, though single readings can be large or run the other way; tested in mouse RAW 264.7 cells; further: nearly all actives have a fitted effect of over 55% in size
Large screens that a line does not name were inactive. In the library only some 19% were active in any assay of this set; here they are far more common. Unless noted, the call rests on the fitted dose curve; in most records, active means well fitted curve in the direction sought with a large enough effect; inconclusive means small, poorly fitted or top-dose-only effect, or another doubt; inactive means no such curve, though single readings can be large; an effect the other way counts as inactive or inconclusive.

COc1ccc(Cl)cc1C(=O)OCC(=O)NCCNC(=O)COC(=O)c1cc(Cl)ccc1OC	none
COc1cc(NC(=O)c2ccc(S(=O)(=O)N(C)c3ccccc3)cc2)cc(OC)c1	DT40 TDP1 no CPT 16.4µM, TDP1 cell CPT inconclusive
CSc1ccccc1C(=O)NCc1nc(-c2cccc(NC(=O)c3ccoc3C)c2)oc1C	DT40 TDP1 no CPT 21µM, TDP1 cell CPT inconclusive (no result: HT1080-NT tox, IL-1B inflam inh, HT1080 IDH1KD tx, uPA generation)
Cc1csc2nc(CNS(=O)(=O)c3ccc(-c4ccccc4)cc3)cn12	DT40 TDP1 no CPT 18µM, HT1080-NT tox inconclusive, TDP1 cell CPT inconclusive, uPA generation inconclusive
O=C(O)Cc1ccc(N2N=C(c3ccccc3)CC2=O)cc1	none (no result: uPA generation)
COc1ccc(S(=O)(=O)N2CCOCC2)cc1NC(=O)CCNC(=O)c1ccc(Cl)cc1	HT1080-NT tox 21µM, HT1080 IDH1KD tx inconclusive
Cc1ccc(C2C=C(c3ccccc3OC(F)F)Nc3ncnn32)cc1 (configuration not stated)	TDP1 cell CPT inconclusive
Cc1nn(-c2ccccc2)c(C)c1C(=O)OCC(=O)Nc1ccccc1	TDP1 cell CPT inconclusive
CC(NC(=O)c1cccnc1)c1nnc2n1CCN(Cc1ccc(F)cc1F)CC2 (configuration not stated)	none (no result: HT1080-NT tox, IL-1B inflam inh, HT1080 IDH1KD tx, uPA generation)
COc1ccccc1NS(=O)(=O)c1cccc(NC(=O)c2cncc(Br)c2)c1	DT40 TDP1 no CPT 18µM, HT1080-NT tox inconclusive, TDP1 cell CPT inconclusive, HT1080 IDH1KD tx inconclusive
CCCCOC(=O)c1ccc(-c2ccc(/C=N/NC(=S)NCC)o2)cc1	DT40 TDP1 no CPT 7.3µM, HT1080-NT tox 2.8µM, TDP1 cell CPT 5.8µM (no result: uPA generation)
Cn1c(N)c(C(=O)COC(=O)c2cccc(S(=O)(=O)NCc3ccccc3)c2)c(=O)n(C)c1=O	DT40 TDP1 no CPT inconclusive, TDP1 cell CPT inconclusive
C=CCNS(=O)(=O)NC(=O)C1=C(N2CCCC2)COC1=O	none
Cc1ccc(-c2nnc(SCC(C)C)n2C)cc1	DT40 TDP1 no CPT 21µM, TDP1 cell CPT inconclusive, IL-1B inflam inh inconclusive
COc1ccc(Nc2nnc(-c3ccc(O)cc3)c3ccccc23)cc1C(N)=O	DT40 TDP1 no CPT inconclusive, TDP1 cell CPT inconclusive
CCn1cc(C(=O)NCCCN2CCCC(C)C2)c(=O)c2cc(S(=O)(=O)N3CCc4ccccc4C3)ccc21 (configuration not stated)	DT40 TDP1 no CPT inconclusive, HT1080-NT tox inconclusive, TDP1 cell CPT 23µM, IL-1B inflam inh -104, HT1080 IDH1KD tx 21µM
CCOC(=O)c1cnn(-c2ccc(Cl)cc2)c1C1CCN(C(=O)OC(C)(C)C)CC1	DT40 TDP1 no CPT inconclusive, HT1080-NT tox inconclusive, TDP1 cell CPT inconclusive, HT1080 IDH1KD tx inconclusive
Cn1c(=O)c2c(nc(CN3CCc4ccccc4C3)n2Cc2ccc(F)cc2)n(C)c1=O	DT40 TDP1 no CPT 18µM, TDP1 cell CPT 21µM
CCOc1ccc(C2=CC(c3cccc(Br)c3)n3c(nc4ccccc43)N2)cc1Cl (configuration not stated)	DT40 TDP1 no CPT 13µM, TDP1 cell CPT inconclusive (no result: HT1080-NT tox, IL-1B inflam inh, HT1080 IDH1KD tx, uPA generation)
CC(C)CC(=O)NC(NC(=S)Nc1sc2c(c1C#N)CCCC2)C(Cl)(Cl)Cl (configuration not stated)	DT40 TDP1 no CPT inconclusive, HT1080-NT tox inconclusive, TDP1 cell CPT 16µM, HT1080 IDH1KD tx inconclusive
CCC(c1nnnn1Cc1ccccc1)N1CCN(C(=O)c2ccco2)CC1 (configuration not stated)	none
CC1(C)C(=O)N(CC(=O)Nc2ccc(OC(F)(F)F)cc2)c2ccccc21	DT40 TDP1 no CPT inconclusive (no result: HT1080-NT tox, IL-1B inflam inh, HT1080 IDH1KD tx, uPA generation)
COC(=O)c1ccccc1NC(=O)c1ccc(COc2ccc(C)c(C)c2)o1	DT40 TDP1 no CPT 13µM, TDP1 cell CPT inconclusive
